Here are results for three compounds from PubChem BioAssay (NCATS).

Inconclusive results are not listed. Active and inactive are the calls of the source. Unless noted, calls come from the whole dose curve; as a rule, active = well fitted curve in the direction sought with a large enough effect; inconclusive = small, poorly fitted or top-dose-only effect, or another doubt; inactive = no such curve, though single readings can be large; an effect the other way counts as inactive or inconclusive.

In assay [1] the target is Cytochrome P450 1A2 (Homo sapiens) (UniProt P05177). Nature of the assay: p450-cyp1a2 (AID 410; calls by dose curve;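 note: -100% = full effect of reference inhibitor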). The method in brief:
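20nM CYP1A2, 100uM Luciferin-ME (=Km), 100mM KPO4; cpd 10 min RT; +NADPH regen, 60 min RT; stop/detect 20 min; luminescence. Normalized to furafylline 57 uM = full inhibition.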

Assay [2] concerns the target Glucocorticoid receptor (Homo sapiens) (UniProt P04150). As to the kind of experiment: GR-GFP Redistribution (AID 450;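 active = compounds whose dose series gives a full or clear partial fitted curve of increased nuclear translocation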; note: potency is the fitted concentration of half-maximal effect). To be noted: U2OS GR-GFP nuclear translocation, laser cytometry, 2 h.
Assay [3] shares this target. As to the kind of experiment: GR-EFC Redistribution (AID 451; calls by dose curve; note: potency is the fitted concentration of half-maximal effect). To be noted: CHO-K1 GR-EFC translocation, beta-gal luminescence, 2 h. An outline of the steps:
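Translocation of GR-ED fusion to nuclear EA restores b-gal, read by luminescence after 1 h room-temperature detection. Engineered CHO-K1 biosensor cells, 1,000/well, exposed 2 h at 37 C to titrations up to 46 uM final.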

Assay [4] deals with Mitogen-activated protein kinase 10 (Mus musculus) (UniProt Q61831). As to the kind of experiment: JNK3 AlphaScreen Assay (AID 530; active = well fitted curve in either direction with a large enough effect, not every such curve was filed as active;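 note: kinase came from lysate of stimulated human HepG2 cells; signal reports phosphorylation of biotinylated GST-cJun 1-79 at Ser73 with 10 µM ATP; % is set by controls: 0 for no effect and ±100 for the full control effect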). The method in brief: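 Kinase buffer: 20 mM Tris-HCl pH 7.6, 10 mM MgCl2, 1 mM DTT, 0.1 mM Na3VO4, 0.01% Tween-20; ATP 10 uM. Substrate biotin-GST-cJun(1-79), enzyme from activated HepG2 lysates. Detection by Ser73 phospho-antibody AlphaScreen.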
In general terms: Alpha assays give light when donor and acceptor beads are brought close together.

Assay [5] addresses 3',5'-cyclic-AMP phosphodiesterase 4B (Homo sapiens) (UniProt Q07343). As to the kind of experiment: qHTS Assay for Inhibitors of PDE-IV (AID 607; active = well fitted activation curve with a large enough effect in the main read-out, with a control signal flat, not every such curve was filed as active; note: % of control where 0% means no effect). An outline of the steps: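 Live HEK293 cells with a modified cyclic nucleotide-gated (CNG) channel report intracellular cAMP via membrane-potential dye fluorescence (ex 535/em 590 nm). Endogenous PDE-IV was targeted. Compounds were tested at up to 22.9 uM final; RO 20-1724 100 uM served as control.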
In general terms: In qHTS, concentration-response curves come from the screen itself.

The nature of assay [6]: qHTS Assay for Lipid Storage Modulators (AID 1519; calls by dose curve; for activity change, negative = inhibition: % is set by controls: 0 for no effect and ±100 for the full control effect). Conditions: Drosophila S3 cells, BODIPY lipid droplet/cell ratio, laser cytometry, cells loaded with oleic acid; for activity change, negative = inhibition: at 57.5 µM (top of the series). An outline of the steps:
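Cells seeded at 5,000 per well were treated with compounds over a concentration series and loaded with oleic acid (400 uM, as added). Lipid droplet fluorescence (488 nm excitation, 500-530 nm channel) was read by laser-scanning cytometry and normalized to 20 uM Triacsin C.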

Assay [7] deals with Ubiquitin carboxyl-terminal hydrolase 1 (Homo sapiens) (UniProt O94782). Nature of the assay: Inhibitors of USP1/UAF1: Pilot qHTS (AID 504865).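 Note: rhodamine fluorescence freed from ubiquitin-rhodamine substrate followed over time; top concentration of the series differs between compounds; % is set by controls: 0 for no effect and ±100 for the full control effect; nearly all actives have a fitted effect of over 35% in size.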 An outline of the steps:
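In 50mM HEPES pH 7.8 containing 0.5mM EDTA, 1mM TCEP, 0.1 mg/ml BSA and 0.01% Tween-20, 1nM USP1/UAF1 is exposed to compound for 15 min, then Ub-Rho (150nM final) is added and fluorescence is read over time.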

In assay [8] the target is DNA dC->dU-editing enzyme APOBEC-3G (Homo sapiens) (UniProt Q9HC16). As to the kind of experiment: qHTS for inhibitors of Vif-A3G interactions: Validation (AID 588379). Note: 0% is about no effect. An outline of the steps:
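Yellow fluorescence (Ex 488, Em 500-530) of Vif-coexpressing HeLa A3G-eYFP cells, scanned by Acumen cytometer, reports blocked A3G degradation. Cells plated at 700/well overnight at 37 deg C before compound addition, then a further overnight compound incubation at 37 deg C.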

Assay [9] relates to Zika virus NS2B-NS3 protease. As to the kind of experiment: Primary screen GU AMC qHTS for Zika virus inhibitors (AID 1347154).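 Note: 0% = no-inhibitor control and -100% = no-enzyme control; nearly all actives have a fitted effect of over 70% in size.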 An outline of the steps:
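Fluorogenic AMC-substrate cleavage by noncovalent NS2B-NS3 protease complex (25 nM, pH 8.0 Tris buffer with Tween 20) followed for 15 minutes at room temperature (~20% conversion). Percent inhibition from ex340/em450 signal change, fitted by 4-parameter Hill equation.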

Assay [10] addresses Cytochrome P450 3A4 (Homo sapiens) (UniProt P08684). As to the kind of experiment: qHTS Assay for Inhibitors and Substrates of Cytochrome P450 3A4 (AID 884). Note: % is set by controls: 0 for no effect and ±100 for the full control effect; nearly all actives have a fitted effect of over 50% in size. The method in brief:
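Luminescent readout of luciferin produced by CYP3A4 (20 nM) dealkylation of Luciferin-PPXE, 25 uM (its KM). NADPH-driven reaction ran 60 min at RT after 10 min compound preincubation; data scaled to 57 uM ketoconazole as 100% inhibition.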

A short description of assay [11]: Confirmation and Secondary Assay for Modulators of Hemoglobin Beta Chain Splicing at IVS2 654 locus (AID 910).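 Note: HeLa cells stably carrying EGFP split by mutant beta-globin IVS2-654 intron; per-well total GFP intensity by laser scanning cytometry after 2-day treatment; % of control where 0% means no effect.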 An outline of the steps: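 Readout: per-well total peak green fluorescence (488 nm ex, 500–520 nm em) from objects 5–250 µm, reflecting correct splicing of an EGFP-654 reporter. Compounds were applied for 2 days at 37 °C to overnight-plated HeLa EGFP-654 cells; controls were DMSO and 500 nM IVS2-654 PNA.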

Assay [12] is described as follows: Confirmation and Secondary Assay for Modulators of Hemoglobin Beta Chain Splicing at IVS2 705 locus (AID 930).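 Note: HeLa cells stably expressing the EGFP-705 splicing reporter; GFP fluorescence per well restored by corrected splicing of the IVS2-705 intron in EGFP; % of control where 0% means no effect.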 The method in brief: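 HeLa EGFP-705 reporter; 500 cells/well, o/n 37C 5% CO2; cpd 2 d; 488 ex/500-520 em laser scan; total peak GFP intensity/well. Ref: 500 nM […] antisense PNA.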
Assay [13] has as its target Cytochrome P450 2D6 (Homo sapiens) (UniProt P10635). Nature of the assay: Cytochrome P450 family 2 subfamily D member 6 (CYP2D6) small molecule antagonists: luciferase biochemical (cell-free) qHTS assay (AID 1645840; active = well fitted curve in the direction sought with a large enough effect in the repeat runs; an effect the other way counts as inactive or inconclusive; note: % is set by controls: 0 for no effect and ±100 for the full control effect; nearly all actives have a fitted effect of over 55% in size). An outline of the steps:
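P450-Glo CYP2D6 system: proluciferin substrate converted by enzyme to luciferin, read by luminescence proportional to activity. Enzyme-substrate mix with compound 10 min at room temperature, then NADPH regeneration 1 h before detection reagent.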

Assay [14] deals with Cytochrome P450 3A4 (Homo sapiens) (UniProt P08684). Nature of the assay: Cytochrome P450 family 3 subfamily A member 4 (CYP3A4) small molecule antagonists: luciferase qHTS assay (AID 1645841; active = well fitted curve in the direction sought with a large enough effect in the repeat runs; an effect the other way counts as inactive or inconclusive; note: nearly all actives have a fitted effect of over 45% in size). The method in brief: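 Luminescent CYP3A4 activity readout: compounds plus enzyme-substrate mix 10 min at room temperature, reaction started with NADPH regenerating system for 1 h, stopped with detection reagent, read after 20 min. Ketoconazole served as control.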
Chain of Cytochrome P450 3A4 (Homo sapiens) (P08684 whole entry, looked up): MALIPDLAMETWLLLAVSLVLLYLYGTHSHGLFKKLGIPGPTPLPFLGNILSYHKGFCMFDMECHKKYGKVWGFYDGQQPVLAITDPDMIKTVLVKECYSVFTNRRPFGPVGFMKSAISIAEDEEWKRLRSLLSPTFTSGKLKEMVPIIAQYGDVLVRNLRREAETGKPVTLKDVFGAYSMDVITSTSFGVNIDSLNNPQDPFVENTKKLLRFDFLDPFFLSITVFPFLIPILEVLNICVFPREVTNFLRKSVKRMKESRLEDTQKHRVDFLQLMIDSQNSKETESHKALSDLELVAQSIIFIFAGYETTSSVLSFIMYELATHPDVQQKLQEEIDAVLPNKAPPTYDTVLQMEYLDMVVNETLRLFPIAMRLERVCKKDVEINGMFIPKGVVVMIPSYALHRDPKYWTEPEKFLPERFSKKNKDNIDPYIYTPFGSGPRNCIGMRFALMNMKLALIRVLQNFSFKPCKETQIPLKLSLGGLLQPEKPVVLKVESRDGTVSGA

The nature of assay [15]: NCATS anti-infectives library activity on HEK293 viability as a counter-qHTS vs the C. elegans viability qHTS (AID 1745854). Note: % is set by controls: 0 for no effect and ±100 for the full control effect. The method in brief: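 CellTiter-Glo luminescence, read on a CCD imager, scored viability of HEK293 cells after 24 hr compound exposure at 37C. Library tested in several concentrations, 1:5 steps, up to 41.7 uM; digitonin served as control.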
The mark [16] stands for this setting: measured here: cell count channel max response.
[17] abbreviates: measured here: lipid channel max response.

Chain of Ubiquitin carboxyl-terminal hydrolase 1 (Homo sapiens) (O94782 whole entry, looked up): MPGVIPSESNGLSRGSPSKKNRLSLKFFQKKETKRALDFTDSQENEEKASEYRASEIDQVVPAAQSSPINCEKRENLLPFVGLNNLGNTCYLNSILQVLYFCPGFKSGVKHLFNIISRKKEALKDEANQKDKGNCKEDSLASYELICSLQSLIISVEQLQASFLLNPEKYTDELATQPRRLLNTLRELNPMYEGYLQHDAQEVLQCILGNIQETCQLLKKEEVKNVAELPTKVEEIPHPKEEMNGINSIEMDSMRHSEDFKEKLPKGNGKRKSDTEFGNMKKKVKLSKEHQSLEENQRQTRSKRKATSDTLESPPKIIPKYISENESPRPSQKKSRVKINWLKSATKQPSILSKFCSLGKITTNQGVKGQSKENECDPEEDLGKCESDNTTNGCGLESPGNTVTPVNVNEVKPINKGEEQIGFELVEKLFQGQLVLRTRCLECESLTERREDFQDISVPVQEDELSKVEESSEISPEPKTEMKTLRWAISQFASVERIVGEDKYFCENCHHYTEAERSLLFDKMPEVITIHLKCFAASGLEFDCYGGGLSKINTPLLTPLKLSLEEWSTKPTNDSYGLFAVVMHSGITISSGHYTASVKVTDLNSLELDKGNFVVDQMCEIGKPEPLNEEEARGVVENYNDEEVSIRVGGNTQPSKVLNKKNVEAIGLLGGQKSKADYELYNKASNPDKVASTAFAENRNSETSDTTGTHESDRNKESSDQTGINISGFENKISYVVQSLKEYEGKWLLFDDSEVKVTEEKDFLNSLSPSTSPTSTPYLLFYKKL
Chain of DNA dC->dU-editing enzyme APOBEC-3G (Homo sapiens) (Q9HC16 whole entry, looked up): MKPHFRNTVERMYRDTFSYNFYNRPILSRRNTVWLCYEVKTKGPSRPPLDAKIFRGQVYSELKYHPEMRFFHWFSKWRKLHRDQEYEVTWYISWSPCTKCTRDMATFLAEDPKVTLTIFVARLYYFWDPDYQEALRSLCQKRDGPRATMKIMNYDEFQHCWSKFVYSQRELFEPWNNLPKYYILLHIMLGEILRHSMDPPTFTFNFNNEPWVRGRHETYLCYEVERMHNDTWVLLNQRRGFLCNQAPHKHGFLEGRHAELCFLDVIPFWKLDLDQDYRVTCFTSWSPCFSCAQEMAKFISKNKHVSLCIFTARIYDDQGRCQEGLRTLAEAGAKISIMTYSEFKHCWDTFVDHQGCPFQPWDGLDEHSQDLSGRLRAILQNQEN
Chain of Glucocorticoid receptor (Homo sapiens) (P04150 whole entry, looked up): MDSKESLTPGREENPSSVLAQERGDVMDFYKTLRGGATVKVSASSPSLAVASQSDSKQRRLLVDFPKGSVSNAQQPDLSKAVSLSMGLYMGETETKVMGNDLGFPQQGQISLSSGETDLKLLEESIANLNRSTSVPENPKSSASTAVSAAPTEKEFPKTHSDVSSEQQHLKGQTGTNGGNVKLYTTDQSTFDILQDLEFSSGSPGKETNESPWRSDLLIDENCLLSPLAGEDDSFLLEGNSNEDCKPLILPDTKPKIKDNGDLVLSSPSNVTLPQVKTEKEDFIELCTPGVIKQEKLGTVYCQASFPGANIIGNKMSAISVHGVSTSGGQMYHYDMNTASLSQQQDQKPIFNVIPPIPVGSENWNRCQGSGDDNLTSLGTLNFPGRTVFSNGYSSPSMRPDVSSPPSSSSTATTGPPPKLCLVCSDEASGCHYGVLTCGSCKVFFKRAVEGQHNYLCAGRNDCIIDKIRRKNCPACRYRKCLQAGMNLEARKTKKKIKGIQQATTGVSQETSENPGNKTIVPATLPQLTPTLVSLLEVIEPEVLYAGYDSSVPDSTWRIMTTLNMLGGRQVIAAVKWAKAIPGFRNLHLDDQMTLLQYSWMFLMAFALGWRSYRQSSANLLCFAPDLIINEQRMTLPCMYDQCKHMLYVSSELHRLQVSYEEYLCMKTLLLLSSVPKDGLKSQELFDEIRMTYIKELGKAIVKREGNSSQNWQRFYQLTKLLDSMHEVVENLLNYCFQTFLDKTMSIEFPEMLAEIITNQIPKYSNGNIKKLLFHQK
Chain of Cytochrome P450 2D6 (Homo sapiens) (P10635 whole entry, looked up): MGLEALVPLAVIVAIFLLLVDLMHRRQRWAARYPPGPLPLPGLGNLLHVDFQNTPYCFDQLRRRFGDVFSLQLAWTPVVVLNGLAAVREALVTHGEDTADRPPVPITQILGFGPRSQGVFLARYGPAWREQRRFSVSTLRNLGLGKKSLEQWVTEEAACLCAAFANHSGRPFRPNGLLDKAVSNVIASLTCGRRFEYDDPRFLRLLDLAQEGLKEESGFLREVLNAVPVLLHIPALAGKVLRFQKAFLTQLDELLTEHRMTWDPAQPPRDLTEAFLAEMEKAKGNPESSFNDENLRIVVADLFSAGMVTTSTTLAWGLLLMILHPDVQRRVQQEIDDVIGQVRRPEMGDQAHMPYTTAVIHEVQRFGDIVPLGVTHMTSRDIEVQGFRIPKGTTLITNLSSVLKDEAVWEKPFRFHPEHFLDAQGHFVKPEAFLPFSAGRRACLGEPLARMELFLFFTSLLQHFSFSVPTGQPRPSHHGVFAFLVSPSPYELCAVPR
Chain of Cytochrome P450 1A2 (Homo sapiens) (P05177 whole entry, looked up): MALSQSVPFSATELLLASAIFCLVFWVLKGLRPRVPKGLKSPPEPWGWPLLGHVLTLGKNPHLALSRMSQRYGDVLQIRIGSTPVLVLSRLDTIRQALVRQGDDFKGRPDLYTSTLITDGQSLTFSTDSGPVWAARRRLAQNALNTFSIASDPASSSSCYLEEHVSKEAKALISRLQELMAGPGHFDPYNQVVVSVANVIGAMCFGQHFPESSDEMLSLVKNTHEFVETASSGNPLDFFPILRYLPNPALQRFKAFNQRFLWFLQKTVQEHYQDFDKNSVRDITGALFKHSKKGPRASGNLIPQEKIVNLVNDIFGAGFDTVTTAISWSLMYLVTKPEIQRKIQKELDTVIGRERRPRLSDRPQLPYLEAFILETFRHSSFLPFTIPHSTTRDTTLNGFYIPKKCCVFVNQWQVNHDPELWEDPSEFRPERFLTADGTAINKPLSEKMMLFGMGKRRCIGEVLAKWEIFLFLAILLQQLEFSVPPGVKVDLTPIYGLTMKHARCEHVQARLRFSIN
Chain of 3',5'-cyclic-AMP phosphodiesterase 4B (Homo sapiens) (Q07343 whole entry, looked up): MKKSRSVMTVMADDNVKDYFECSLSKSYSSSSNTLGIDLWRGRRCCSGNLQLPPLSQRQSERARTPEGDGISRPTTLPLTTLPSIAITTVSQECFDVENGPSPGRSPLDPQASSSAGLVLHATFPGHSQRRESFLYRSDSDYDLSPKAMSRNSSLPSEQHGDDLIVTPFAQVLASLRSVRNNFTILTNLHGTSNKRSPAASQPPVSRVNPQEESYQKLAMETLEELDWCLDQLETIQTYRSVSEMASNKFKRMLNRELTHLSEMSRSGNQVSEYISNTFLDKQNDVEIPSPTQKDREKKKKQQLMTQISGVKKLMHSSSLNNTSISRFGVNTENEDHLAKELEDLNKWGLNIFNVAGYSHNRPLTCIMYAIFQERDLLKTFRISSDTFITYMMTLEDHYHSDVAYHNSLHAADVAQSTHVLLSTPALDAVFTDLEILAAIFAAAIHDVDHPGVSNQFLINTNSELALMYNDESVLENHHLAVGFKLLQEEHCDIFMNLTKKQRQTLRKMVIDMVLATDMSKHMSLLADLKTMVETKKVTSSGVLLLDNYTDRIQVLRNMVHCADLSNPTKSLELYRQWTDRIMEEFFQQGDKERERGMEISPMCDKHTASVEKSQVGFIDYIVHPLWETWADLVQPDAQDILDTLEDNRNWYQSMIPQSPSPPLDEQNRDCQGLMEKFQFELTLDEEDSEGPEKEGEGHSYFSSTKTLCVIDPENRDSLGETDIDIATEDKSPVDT

As to `CCCCCCCCCCCC(=O)O[C@H](CC(=O)O)C[N+](C)(C)C`, the Potency entry in assay [1], in assay [4], in assay [5], in assay [7], in [8] and in [9] was “inactive” throughout. Further, the Potency in assay [2] and in assay [3] was > 46 µM (inactive) each time. The activity change, negative = inhibition in assay [6] was -2.15% (inactive). Further, the figures for the max response in [6] (setting [16]) and in assay [6] (setting [17]) were -5.13% and -11.1%, respectively.

Regarding `Nc1ncnc2c1ncn2[C@@H]1O[C@H](COP(=O)(O)OP(=O)(O)O)[C@@H](O)[C@H]1O`, the Potency entry in assay [10], in assay [7], in assay [8] and in assay [9] was “inactive” throughout. Further, in assay [6], the activity change, negative = inhibition was 5.3% (inactive). Further, the max response in [6] (setting [16]) is -2.57%; in assay [6] (setting [17]), 2.42%.

For `CC(C)c1cccc(O)c(=O)c1`, the compound was called inactive in assay [11], in assay [12], in [14] and in assay [15]. The Potency entry in assay [7], in [9] and in assay [13] was “inactive” each time.
